# Only a selection was taken, and hits are over-represented in it overall.
# NOMO-1 viab: STK33 inhibitor candidate reducing NOMO-1 cell viability | NOMO-1 AML viability, CellTiter-Glo luminescence, 72 h | inhibition, % (no concentration beside the values) | actives 7.5% (n = 37,000); in the data active means inhibition above about 80%
# STK33 inh: human STK33 kinase inhibition. actives 0.44% (n = 27,000). inhibition, % at 12.5 µM. ADP-Glo luminescence, MBP substrate. AID 2322; in the data active means inhibition above about 20%
# Target sequence (Q9BYT3 whole entry, looked up): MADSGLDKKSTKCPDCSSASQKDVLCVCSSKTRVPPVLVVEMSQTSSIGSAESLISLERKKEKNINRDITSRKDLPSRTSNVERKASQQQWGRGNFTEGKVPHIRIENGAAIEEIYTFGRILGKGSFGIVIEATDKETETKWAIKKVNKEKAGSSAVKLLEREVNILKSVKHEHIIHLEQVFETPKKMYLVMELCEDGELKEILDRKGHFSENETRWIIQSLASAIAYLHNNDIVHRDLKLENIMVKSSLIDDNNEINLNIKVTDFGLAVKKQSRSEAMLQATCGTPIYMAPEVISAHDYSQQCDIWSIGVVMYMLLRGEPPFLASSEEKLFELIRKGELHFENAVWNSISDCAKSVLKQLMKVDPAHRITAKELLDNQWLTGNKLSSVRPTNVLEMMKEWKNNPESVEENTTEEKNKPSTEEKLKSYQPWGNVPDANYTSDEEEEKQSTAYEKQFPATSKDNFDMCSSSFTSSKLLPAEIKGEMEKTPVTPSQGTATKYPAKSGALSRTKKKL
# PD-1 reverse act: reversal of PD-1 mediated T-cell inhibition; primary human CD4 T cells, PD-L1 beads, CellTiter-Glo 96 h; activation, % (no concentration beside the values); 29,000 tested, under 10 active; call rule not given here;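 further: 0% = median vehicle wells and 100% = positive control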
# Active calls of the source: *; . = no result given.
SMILES,NOMO-1 viab,STK33 inh,PD-1 reverse act
O=C(CS(=O)(=O)c1ccc2ccccc2c1)c1cc2ccccc2oc1=O,23.4,12.1,0.3
C[C@H]1CN([C@@H](C)CO)C(=O)Cc2cc(NC(=O)Nc3ccc(C(F)(F)F)cc3)ccc2O[C@@H]1CN(C)Cc1ccc2c(c1)OCO2,5.3,0.8,.
C[C@@H]1CCCCO[C@H](CN(C)Cc2ccc(C(F)(F)F)cc2)[C@@H](C)CN([C@H](C)CO)C(=O)c2cc(NS(C)(=O)=O)ccc2O1,15.5,-0.6,.
Cc1ccc2nc(-c3ccc(C)c(NC(=O)COc4ccc([N+](=O)[O-])cc4)c3)oc2c1,9.8,0.8,1.0
COc1ccc(S(=O)(=O)NCc2ccccc2)cc1-c1nnc2c3ccccc3c(C)nn12,115.7*,0.1,.
Cc1ccc(C)c(Cn2c(CCCO)nc3ccccc32)c1,34.7,0.8,0.0
Cc1ccc(NC(=O)CN(c2cc(Cl)c(Cl)cc2Cl)S(C)(=O)=O)cc1,16.1,1.8,1.4
COc1cc(C(=O)Nc2cccc(-c3nc4ncccc4o3)c2)cc(OC)c1OC,34.3,30.4*,.
C[C@H](CO)N1C[C@H](C)[C@H](CN(C)S(=O)(=O)c2ccccc2)Oc2c(NC(=O)c3nc4ccccc4s3)cccc2C1=O,87.7*,.,-3.9
Cc1cccc(C)c1OCC(=O)Nc1cccc(NC(=O)c2ccco2)c1,23.8,5.9,0.8
CCOC(=O)CC1Sc2ccccc2N=C1SCC(=O)Nc1cccc(C(F)(F)F)c1 (stereo unspecified),126.5*,.,-5.1
CCOc1ccc(NC(=O)CSc2n[nH]c(-c3ccc(Cl)cc3)n2)cc1,-3.7,-4.3,-3.0
CN(c1ccccc1C(=O)Nc1ccccc1C(=O)N1CCOCC1)S(C)(=O)=O,1.2,0.8,1.8
COC(=O)c1ccc(NC(=O)CN(c2cc(Cl)c(Cl)cc2Cl)S(C)(=O)=O)cc1,61.2,3.8,-1.7
C[C@@H]1CN([C@@H](C)CO)C(=O)c2cccc(NC(=O)Nc3ccc4c(c3)OCO4)c2O[C@@H]1CN(C)Cc1ccc(C(=O)Nc2ccccc2N)cc1,141.6*,.,-1.6
Cc1c(Br)sc2sc(-c3ccnc(SCC(=O)NC(C)C)n3)c(C)c12,114.9*,.,0.2
CCCCCCC[C@@H](O)CC(=O)CCc1ccc(O)c(OC)c1,41.4,-6.4,1.1
COc1ccc(-c2csc3ncn(CC(=O)Nc4ccccc4)c(=O)c23)cc1,40.2,0.3,0.0
C[C@@H]1CCCCO[C@@H](CN(C)Cc2ccc(C(=O)Nc3ccccc3N)cc2)[C@@H](C)CN([C@H](C)CO)C(=O)c2cc(NS(=O)(=O)c3ccccc3)ccc2O1,139.6*,.,-1.2
C[C@@H]1CN([C@@H](C)CO)C(=O)Cc2cc(NC(=O)Nc3ccc4c(c3)OCO4)ccc2O[C@@H]1CN(C)Cc1ccc2c(c1)OCO2,6.1,-0.6,-1.0
C[C@@H]1CN([C@H](C)CO)C(=O)c2cc(NC(=O)Nc3cccc4ccccc34)ccc2O[C@H]1CN(C)Cc1ccc(Oc2ccccc2)cc1,108.6*,5.9,-9.2
C[C@@H]1CN([C@@H](C)CO)C(=O)c2cc(NC(=O)Nc3ccc(F)cc3)ccc2O[C@@H]1CN(C)C(=O)Nc1ccc(C(F)(F)F)cc1,105.3*,.,-2.4
COc1ccc(NC(=O)Nc2ccc3c(c2)C(=O)N([C@@H](C)CO)C[C@@H](C)[C@@H](CN(C)Cc2ccc(Cl)c(Cl)c2)O3)cc1,59.9,1.7,2.4
COCCCNC(=O)c1cc(-c2ccccn2)nc2ccc(Br)cc12,7.7,7.5,.
CC(C)c1ccc(NCC(O)CSc2ccccc2)cc1 (stereo unspecified),109.9*,.,-0.6
SMILES,NOMO-1 viab,STK33 inh,PD-1 reverse act
Cc1csc2sc(C=NCc3cccs3)c(C)c12,122.4*,.,-3.6
C[C@@H]1CN([C@H](C)CO)C(=O)Cc2cc(NC(=O)NC3CCCCC3)ccc2O[C@@H]1CN(C)Cc1ccccc1,41.5,.,-0.9
Nc1nc(CSc2ccccn2)nc(Nc2ccccc2)n1,18.8,1.1,.
CCOc1ccc2nc(NCCCO)[nH]c2c1,21.3,-4.8,.
O=C(O)C1CCCCC1C(=O)Nc1ccc([N+](=O)[O-])cc1 (stereo unspecified),-2.9,0.0,1.7
Nc1cc(-c2ccccc2)ccc1O,63.0,.,-0.6
CCOC(=O)c1c(NC(=O)CSc2nc3ccccc3[nH]2)sc(C)c1C,20.9,-1.7,-2.9
C[C@@H]1CN([C@H](C)CO)C(=O)c2cccc(NS(=O)(=O)c3ccc(Cl)cc3)c2O[C@@H]1CN(C)C(=O)Nc1ccc(C(F)(F)F)cc1,37.9,.,-1.8
COC(=O)C1=C(C)NC2=C(C(=O)c3ccccc32)C1c1ccc(OCc2cccc([N+](=O)[O-])c2)c(Br)c1 (stereo unspecified),.,0.7,.

# Source: PubChem
